target: Solute carrier family 2, facilitated glucose transporter member 1 (Homo sapiens) (UniProt P11166); assay: ST_JUDE_LEISH: Cytotoxicity at 2uM final concentration against transgenic Leishmania Mexicana promastigotes LmGLUT1 that are glucose transport deficient and complemented with the human glucose transporter GLUT1. Activity is measured by DNA content using SYBR green in vitro; assay type: functional
Sequence (P11166 whole entry): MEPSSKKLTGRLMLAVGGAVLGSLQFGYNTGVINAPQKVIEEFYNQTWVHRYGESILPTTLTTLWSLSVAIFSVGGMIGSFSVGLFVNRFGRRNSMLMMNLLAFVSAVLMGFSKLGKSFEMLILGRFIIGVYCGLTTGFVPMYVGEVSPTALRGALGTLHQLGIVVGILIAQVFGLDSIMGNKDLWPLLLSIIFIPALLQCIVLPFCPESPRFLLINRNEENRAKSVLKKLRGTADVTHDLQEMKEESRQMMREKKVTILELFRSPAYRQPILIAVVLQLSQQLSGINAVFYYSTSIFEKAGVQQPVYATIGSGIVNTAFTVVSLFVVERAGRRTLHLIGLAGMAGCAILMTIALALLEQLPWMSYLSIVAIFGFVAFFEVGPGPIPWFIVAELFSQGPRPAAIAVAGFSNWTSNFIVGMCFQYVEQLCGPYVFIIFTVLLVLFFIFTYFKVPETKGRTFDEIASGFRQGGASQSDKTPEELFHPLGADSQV

Compound | inhibition [%]
CC(C(=O)OCCOCn1cnc2c(=O)[nH]c(N)nc21)N(C)C(=O)OC(C)(C)C (stereo not given) | -2.44
CCc1cccc(-n2c(=O)c3cccnc3n2CC(=O)NC2CCCC2)c1 | 3.43
CC1CCCCC1N(C)C1CCN(CCCNC(=O)C=Cc2cccc(C(F)(F)F)c2)CC1 (stereo not given) | 4.22
CC(C)CCNC(=O)C1Cc2c([nH]c3ccc(Br)cc23)C2(CCN(CCc3ccccc3)CC2)N1 (stereo not given) | 1.72
CN1C(=O)C(=O)N(CCCCCONC(=N)N)C1=S | 9.86
CC(=O)c1ccc(NC(=O)CSc2nc(-c3ccccc3Cl)ns2)cc1 | 2.79
O=C(Nc1cccc(-c2nn3ccccc3c2-c2ccnc(Nc3ccc(NCCCN4CCOCC4)c(F)c3)n2)c1)c1c(F)cccc1F | 46.9
O=C1CCCN1CCCNCc1ccc(-c2ccc(-c3nc4cc(F)ccc4[nH]3)s2)cc1 | 2.19
Cn1cnnc1Sc1ccc(CN2CCOc3ccc(C4=CCCCC4)cc3C2)o1 | 0.65
COC(=O)[C@@H](NC(=O)[C@H](CC(C)C)Nc1ccc(C#N)c2ccccc12)c1ccc(O)cc1 | 1.02
CCCCSc1nc2c(c(=O)n1Cc1ccco1)C1(CCCCC1)Cc1ccccc1-2 | 0.71
CC(=O)c1ccc(NC(=O)NNC(=O)c2ccc(CCN3CCC(c4nc(COCC(F)(F)F)c(-c5ccc(F)cc5)o4)CC3)cc2)cc1 | 0.31
Fc1ccc(C=NNc2nc3ccccc3[nH]2)cc1 | 16.4
CCc1ccccc1N=C1c2c(cccc2[N+](=O)[O-])C(=O)C1C(C)=O (stereo not given) | -1.62
COc1cccc(-c2ccc3c(-c4ccc(F)cc4)cnc(N)c3c2)c1 | 5.2
O=C(NCc1cccnc1)C(c1cc2ccccc2o1)N1CCN(C(c2ccccc2)c2ccccc2)CC1 (stereo not given) | 1.36
CCOCCCNc1sc(S(=O)(=O)c2ccccc2)nc1S(=O)(=O)c1ccc(C)cc1 | 8.93
CCCNCc1ccc(-c2ccc(CN(Cc3ccc4c(c3)OCO4)C(=O)Cc3cccnc3)cc2)nc1 | 23.9
CCn1c(-c2nonc2N)nc2c(-c3cccc(NC(=O)Nc4ccc(C(F)(F)F)cc4)c3)ncc(OCCCN)c21 | 2.98
COc1ccc(-c2ccc(NC(=O)c3ccc(Cl)cc3)cc2)cc1CN1CCCN(C)CC1 | 5.26

Compound | inhibition [%]
CCc1cn(CC(=O)N(CCOc2ccc(-c3ccc(C(F)(F)F)cc3)cc2)CCN(CC)CC)c(SCc2ccc(F)cc2)nc1=O | 0.38
COc1ccc(C2C(C(=O)Nc3ccccc3)=C(C)Nc3c(C(=O)Nc4ccccc4)cnn32)cc1 (stereo not given) | 2.83
Nc1ccc(Oc2ccc(Cc3cnc(N)nc3N)cc2)cc1 | 3.93
O=C(Nc1ccc(C(F)(F)F)cc1)c1cccc(S(=O)(=O)NC2CCN(Cc3ccccc3)C2)c1 (stereo not given) | 4.37
CC(C)(CNC(=O)[C@@H]1CCCN(CCOc2ccc(Cl)cc2)C1)c1nc(-c2ccc(Cl)c(O)c2)c(-c2ccncc2)[nH]1 | -1.34
Cc1cc(C)c2oc(-c3cccc(NC(=O)c4ccc([N+](=O)[O-])o4)c3C)nc2c1 | 11.4
COc1ccc(Cl)cc1N1CCN(CCCNC(=O)c2ccc(-c3nc4cc(Cl)c(Cl)cc4[nH]3)c(C)c2)CC1 | 1.66
COc1ccc(CNC(=O)NC2CCN(c3ccnc(Nc4ccc(F)cc4)n3)C2)cc1 (stereo not given) | 7.84
CCCc1cc(NC2CCN(C)CC2)nc(Nc2ccc(C)cc2)n1 | 5.35
Cc1ccc(-n2c(C)nc3c(Nc4ccc(-c5ccncc5)cc4)ncnc32)c(C)c1 | 91.7
O=C(Nc1cccc(-c2cc(-c3c(Cl)cccc3Cl)no2)c1)c1cnc2ccccc2c1 | 11.8
Cc1cc(NCCc2ccc(O)cc2)nc(NCC(c2ccccc2)c2ccccc2)n1 | 12.9
Nc1c(Cl)cc(C(O)CNCCCCCCOCCc2ccc(O)cc2)cc1Cl (stereo not given) | -0.61
COc1ccc(C(=O)N2CCc3cc4nccc(N5CCN6CCC[C@H]6C5)c4cc32)cc1 | 2.59
O=C(Nc1ccc(Cl)cc1)Nc1cccc(-c2cccc(-c3nc4cc(C(F)(F)F)ccc4[nH]3)c2)c1 | -0.58
O=C(NCCCCCN1CCC(c2c[nH]c3ccccc23)CC1)Nc1cccc(Br)c1 | 8.56
COc1ccc(NC(=O)C2c3ccccc3C(=O)N(C3CCCC3)C2c2cccs2)cc1OC (stereo not given) | 2.85
COc1ccc2c(=NN=Cc3c(OC)ccc4ccccc34)cc(C)[nH]c2c1 | 2.05
Cc1cc(C2CCN(CCCCNC(=O)c3ccc(NC(=O)c4ccc(Cl)cc4)cc3)CC2)c(C)cc1OCc1nccn1C | 0.5
CCCCCCCN1CCC(NC(=O)Nc2ccnc3ccc(OC)cc23)C(C(=O)OCC)C1 (stereo not given) | -2.21

— ChEMBL document CHEMBL3433997, “St. Jude Leishmania screening dataset” (2016)
